# The supplement of paper PMC12808144
# Unmarked numbers belong to inactive results.
# Experiments:
# Mel-DCC-11 = assay: cell viability relative to DMSO control (fraction of DMSO control); higher = less cytotoxic, active = 0.5 or less; conditions: 1 µM; 120 h
# Method in brief: (§1)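 Cells in 40 µl per well went into 384-well plates pre-spotted acoustically with a TargetMol library of 315 approved anti-cancer drugs, each at 1 µM in duplicate, for 120 h. Seeding was 2500/well for NHEM-hTERT immortalized melanocytes and 1500/well for patient-derived Mel-DCC-11 and its resistant subline Mel-DCC-11-R, which was run alone and with 8 µM of its selecting drug. Luminescence was read with ATPlite 1step. Viability was normalised to vehicle-treated controls and averaged over duplicates.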
# NHEM-hTERT = assay: as above; conditions: 1 µM; 120 h
# Method in brief: as §1
# Mel-DCC-11-R = assay: cell viability relative to DMSO control (fraction of DMSO control); higher = less cytotoxic, active = 0.8 or less; conditions: 1 µM, 120 h
# Method in brief: as §1
Compound,cell viability (Mel-DCC-11),cell viability (NHEM-hTERT),cell viability (Mel-DCC-11-R; vemurafenib co-treatment 0 µM),cell viability (Mel-DCC-11-R; vemurafenib co-treatment 8 µM)
Nc1cccc2c1C(=O)N(C1CCC(=O)NC1=O)C2=O (centres undefined) [Pomalidomide],1.03,1.15,1,1.25
CC(COc1ccccc1)N(CCCl)Cc1ccccc1.Cl (centres undefined) [Phenoxybenzamine hydrochloride],–,1.13,–,–
CS(=O)(=O)CCNCc1ccc(-c2ccc3ncnc(Nc4ccc(OCc5cccc(F)c5)c(Cl)c4)c3c2)o1.Cc1ccc(S(=O)(=O)O)cc1.Cc1ccc(S(=O)(=O)O)cc1 [Lapatinib Ditosylate],1.29,1.13,1.27,0.885
C[C@]12CC[C@@H]3c4ccc(O)cc4C[C@@H](CCCCCCCCCS(=O)CCCC(F)(F)C(F)(F)F)[C@H]3[C@@H]1CC[C@@H]2O (some centres undefined) [Fulvestrant],1.05,0.817,0.987,0.809
CC(C)C[C@H](NC(=O)CNC(=O)c1cc(Cl)ccc1Cl)B(O)O [Ixazomib],0.0361 (active),0.0856 (active),0.13 (active),0.0834 (active)
COC(=O)c1cc(OC)c2c(c1-c1c(CO)cc(OC)c3c1OCO3)OCO2 [Bicyclol],–,1.12,–,–
O=c1[nH]c(=O)n(C2CCCO2)cc1F (centres undefined) [Tegafur],–,0.922,–,–
Cc1cc(Nc2cc(N3CCN(C)CC3)nc(Sc3ccc(NC(=O)C4CC4)cc3)n2)n[nH]1 [Tozasertib],–,0.841,–,–
CC1=C(/C=C/C(C)=C/C=C/C(C)=C/C(=O)O)C(C)(C)CCC1 [Tretinoin],1.5,0.953,0.946,1.19
Cc1nc2ccc(CN(C)c3ccc(C(=O)N[C@@H](CCC(=O)O)C(=O)O)s3)cc2c(=O)[nH]1 [Raltitrexed],–,1.03,–,–
CC1(C)NC(=O)N(c2ccc([N+](=O)[O-])c(C(F)(F)F)c2)C1=O [Nilutamide],1.09,1.19,1.03,0.997
CC(C)=CCC/C(C)=C/CC/C(C)=C/CC/C(C)=C/CC1=C(C)C(=O)c2ccccc2C1=O [Menatetrenone],1.25,1.02,1.11,1.18
Nc1ccn([C@@H]2O[C@H](CO)[C@@H](O)C2(F)F)c(=O)n1 [Gemcitabine],0.437 (active),0.639,0.869,0.709 (active)
C[C@@H](CN1CC(=O)NC(=O)C1)N1CC(=O)NC(=O)C1.Cl [Dexrazoxane HCl],1.21,1.2,1.09,1.13
CNC(=O)c1ccc(N2C(=S)N(c3ccc(C#N)c(C(F)(F)F)c3)C(=O)C2(C)C)cc1F [Enzalutamide],–,1.11,–,–
CC(=O)O[C@H]1C(=O)[C@]2(C)[C@@H](O)C[C@H]3OC[C@@]3(OC(C)=O)[C@@H]2[C@@H](OC(=O)c2ccccc2)[C@]2(O)C[C@H](OC(=O)[C@H](O)[C@@H](NC(=O)c3ccccc3)c3ccccc3)C(C)=C1C2(C)C [Paclitaxel],0.453 (active),0.569,1.06,0.526 (active)
CS(=O)(=O)CCNCc1ccc(-c2ccc3ncnc(Nc4ccc(OCc5cccc(F)c5)c(Cl)c4)c3c2)o1 [Lapatinib],–,0.822,–,–
CO[C@H]1C[C@@H]2CC[C@@H](C)[C@@](O)(O2)C(=O)C(=O)N2CCCC[C@H]2C(=O)O[C@H]([C@H](C)C[C@@H]2CC[C@@H](OCCO)[C@H](OC)C2)CC(=O)[C@H](C)/C=C(\C)[C@@H](O)[C@@H](OC)C(=O)[C@H](C)C[C@H](C)/C=C/C=C/C=C/1C [Everolimus],1.35,0.964,1.57,0.834
COc1c(OCCCN2CCOCC2)ccc2c1N=C(NC(=O)c1cnc(N)nc1)N1CCN=C21 [Copanlisib],0.966,0.829,0.671 (active),0.254 (active)
CC(=O)c1c(C)c2cnc(Nc3ccc(N4CCNCC4)cn3)nc2n(C2CCCC2)c1=O.Cl [Palbociclib hydrochloride],0.591,1.05,1.46,1.08
